Laboratory results as given in the supplement of paper PMC12645437, “Orthogonal IMiD-Degron Pairs Induce Selective Protein Degradation in Cells” (ACS Chemical Biology, 2025).
Over roughly 8,300 sequences, “log2 fold change of degron read counts, EGFP-low vs EGFP+ sorted cells (limma voom), compound-induced degradation” has its median near -1.1; the highest 2% begin near 3.2. Shown is part of a subset that was picked to be rich in the highest values.

T1: CRBN, Q96SW2
T1 chain: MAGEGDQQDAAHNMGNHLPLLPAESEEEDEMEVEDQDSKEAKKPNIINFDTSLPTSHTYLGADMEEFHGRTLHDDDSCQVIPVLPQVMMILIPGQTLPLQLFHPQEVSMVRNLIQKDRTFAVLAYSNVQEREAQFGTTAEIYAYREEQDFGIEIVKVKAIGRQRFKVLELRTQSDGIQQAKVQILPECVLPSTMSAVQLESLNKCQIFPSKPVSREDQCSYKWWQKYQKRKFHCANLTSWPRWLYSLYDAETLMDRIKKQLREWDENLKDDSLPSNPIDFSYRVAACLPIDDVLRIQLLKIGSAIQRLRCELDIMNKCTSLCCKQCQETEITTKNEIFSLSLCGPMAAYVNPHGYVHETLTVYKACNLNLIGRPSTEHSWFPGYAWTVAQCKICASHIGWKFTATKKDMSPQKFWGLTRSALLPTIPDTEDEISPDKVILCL


Target: T1, CRBN, Q96SW2
Assay: log2 fold change of degron read counts, EGFP-low vs EGFP+ sorted cells (limma voom), compound-induced degradation; higher = more compound-induced degradation of the degron-EGFP fusion; degrons are variants of IKZF1/3 zinc finger 2; compound dose not given here
Conditions: Jurkat, 18 h
Description: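 Pooled library of 8380 IKZF3 ZF2 degron mutants (positions 146-167 varied within the IKZF3 130-189 degron; only the varied core is printed, flanks not printed) fused to EGFP with IRES-mCherry, lentivirally expressed in Jurkat cells. mCherry+ cells were treated with one IMiD compound for 18 h (dose not stated) and FACS-sorted into EGFP-low and EGFP+ populations. Degron sequences were counted by NGS, and log2FC (EGFP-low vs EGFP+) was estimated by limma voom over 3 biological replicates.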

[1] = compound: compound 19 (5-tert-butyl-thalidomide)
[2] = compound: compound 22 (5-morpholino-thalidomide)
[3] = compound: compound 33 (diphenyl IMiD analogue)
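Note: pooled lentiviral library of zinc finger degron-EGFP fusions in mCherry-positive Jurkat cells, FACS-sorted after compound exposure, with degron abundance counted by next-generation sequencing.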

Row | Sequence | log2 fold change of degron read counts [1] | log2 fold change of degron read counts [2] | log2 fold change of degron read counts [3] | log2 fold change of degron read counts (compound: thalidomide)
1 | FDCDQCGAEFTQKGNLLRHIKL [46F_47D_49D_50Q_52G_53A_54E_55F_67L_, Q9UKT9] | -3.44 | -3.7 | -3.04 | -3.25
2 | FVCEVCGAFFTQKGNLLRHIKL [46F_47V_49E_50V_52G_53A_54F_55F_67L_, Q9UKT9] | -0.979 | -0.472 | 1.09 | 0.698
3 | FDCPQCGAMFTQKGNLLRHIKL [46F_47D_49P_50Q_52G_53A_54M_55F_67L_, Q9UKT9] | -2.55 | -2.86 | -1.76 | -1.75
4 | FFCNQCGRSFTQKGNLLRHIKL [46F_47F_49N_50Q_52G_53R_54S_55F_67L_, Q9UKT9] | -2.31 | -2.35 | -2.54 | -2.53
5 | FYCDQCGAEFTQKGNLLRHIKL [46F_47Y_49D_50Q_52G_53A_54E_55F_67L_, Q9UKT9] | -1.15 | -2.26 | -1.96 | -3.08
6 | FNCPICGHAFTQKGNLLRHIKL [46F_47N_49P_50I_52G_53H_54A_55F_67L_, Q9UKT9] | -1.92 | -2.91 | -2.41 | -1.74
7 | FWCPICGAEFTQKGNLLRHIKL [46F_47W_49P_50I_52G_53A_54E_55F_67L_, Q9UKT9] | 2.47 | 2.5 | 1.96 | 0.113
8 | FDCNQCGHAFTQKGNLLRHIKL [46F_47D_49N_50Q_52G_53H_54A_55F_67L_, Q9UKT9] | -2.71 | -2.67 | -2.47 | -2.94
9 | FKCDICGAEFTQKGNLLRHIKL [46F_47K_49D_50I_52G_53A_54E_55F_67L_, Q9UKT9] | -3.02 | -3.75 | -4.07 | -2.58
10 | FKCSVCGHVFTQKGNLLRHIKL [46F_47K_49S_50V_52G_53H_54V_55F_67L_, Q9UKT9] | -3.06 | -3.01 | -3.11 | -3.07
11 | FWCEQCGAQFTQKGNLLRHIKL [46F_47W_49E_50Q_52G_53A_54Q_55F_67L_, Q9UKT9] | 0.92 | 2.94 | 0.838 | -0.633
12 | FFCPICGACFTQKGNLLRHIKL [46F_47F_49P_50I_52G_53A_54C_55F_67L_, Q9UKT9] | 3.22 | 3.44 | 2.28 | 1.16
13 | FKCPICGACFTQKGNLLRHIKL [46F_47K_49P_50I_52G_53A_54C_55F_67L_, Q9UKT9] | -0.511 | -2.33 | -2.58 | -0.71
14 | FGCPICGACFTQKGNLLRHIKL [46F_47G_49P_50I_52G_53A_54C_55F_67L_, Q9UKT9] | 3.9 | 2.82 | 2.74 | 1.24
15 | FECPICGACFTQKGNLLRHIKL [46F_47E_49P_50I_52G_53A_54C_55F_67L_, Q9UKT9] | 0.233 | -0.321 | 2.66 | 2.94
16 | FRCPICGACFTQKGNLLRHIKL [46F_47R_49P_50I_52G_53A_54C_55F_67L_, Q9UKT9] | -0.121 | 0.343 | 1.61 | 1.35
17 | FHCPICGACFTQKGNLLRHIKL [46F_47H_49P_50I_52G_53A_54C_55F_67L_, Q9UKT9] | 2.71 | 2.64 | 2.08 | 0.899
18 | LQCEICGFFCTQKGNLLRHIKL [46L_47Q_49E_50I_52G_53F_54F_55C_67L_, Q9UKT9] | -0.636 | -0.227 | 0.554 | 1.77
19 | FVCEICGRLFTQKGNLLRHIKL [46F_47V_49E_50I_52G_53R_54L_55F_67L_, Q9UKT9] | -1.71 | -1.28 | -0.137 | 0.207
20 | FQCNICGASFTQKGNLLRHIKL [46F_47Q_49N_50I_52G_53A_54S_55F_67L_, Q9UKT9] | 0.609 | 1.43 | 1.22 | 3.34
21 | FACNICGASFTQKGNLLRHIKL [46F_47A_49N_50I_52G_53A_54S_55F_67L_, Q9UKT9] | 2.29 | 2.03 | 0.254 | 0.112
22 | FWCNICGASFTQKGNLLRHIKL [46F_47W_49N_50I_52G_53A_54S_55F_67L_, Q9UKT9] | 2.6 | 3.54 | 1.69 | 0.481
23 | FYCNICGASFTQKGNLLRHIKL [46F_47Y_49N_50I_52G_53A_54S_55F_67L_, Q9UKT9] | 2.45 | 2.95 | 1.49 | -0.148
24 | FMCNICGASFTQKGNLLRHIKL [46F_47M_49N_50I_52G_53A_54S_55F_67L_, Q9UKT9] | -0.622 | 0.367 | 2.22 | 0.902
25 | FNCNICGASFTQKGNLLRHIKL [46F_47N_49N_50I_52G_53A_54S_55F_67L_, Q9UKT9] | 1.49 | 0.652 | 0.369 | -0.42
26 | FHCDVCGAFFTQKGNLLRHIKL [46F_47H_49D_50V_52G_53A_54F_55F_67L_, Q9UKT9] | -1.48 | -1.49 | -1.88 | -2.83
27 | FKCNICGAKFTQKGNLLRHIKL [46F_47K_49N_50I_52G_53A_54K_55F_67L_, Q9UKT9] | -2.4 | -3.54 | -2.58 | -2.17
28 | FRCSVCGHFFTQKGNLLRHIKL [46F_47R_49S_50V_52G_53H_54F_55F_67L_, Q9UKT9] | -2.15 | -2.33 | -2.44 | -1.78
